Measured values as given in PubChem BioAssay AID1159580 (chemical genetic matrix, 2015).
The campaign covered roughly 5,500 compounds. About 2,000 (36%) were called active. Roughly 18% stayed inconclusive and do not appear here. Cut-off read from the data, not from the text of the source: active = normalized growth mostly below about 0.91 (no sharp cut-off); inconclusive = no clear call, values can overlap the other calls; inactive = mostly above about 0.92. The list shows a part of the results.

Assay: chemical genetic growth profiling, strain panel (AID 1159580);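 note: tested at 20 µM; growth read once vehicle control cultures reached saturation at 30 °C; 1 = growth at the plate median or of vehicle wells; lower values mean less growth of the strain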
Conditions: S. cerevisiae deletion strains, growth OD

Measured: normalized growth

CCN(CC)[N+]([O-])=NO
inactive: locus YHR030C, strain SLT2, hits give low values 0.974 | locus YHR079C, strain IRE1, hits give low values 0.986 | locus YJL095W, strain BCK1, hits give low values 0.987 | locus YJR066W, strain TOR1, hits give low values 0.931 | locus YLR113W, strain HOG1, hits give low values 0.961 | locus YNL183C, strain NPR1, hits give low values 0.935 | locus YOR231W, strain MKK1, hits give low values 0.966 | locus YPL256C, strain CLN2, hits give low values 0.951
